Data published in PubChem BioAssay AID1159580 (chemical genetic matrix, 2015).
The whole screen tested about 5,500 compounds, of which about 2,000 (36%) were called active. Roughly 18% stayed inconclusive and do not appear here. Cut-off read from the data, not from the text of the source: active = normalized growth mostly below about 0.91 (no sharp cut-off); inconclusive = no clear call, values can overlap the other calls; inactive = mostly above about 0.92. This is one part of the list.

Assay: chemical genetic growth profiling, strain panel (AID 1159580);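 note: tested at 20 µM; growth read once vehicle control cultures reached saturation at 30 °C; 1 = growth at the plate median or of vehicle wells; lower values mean less growth of the strain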
Details: growth OD
[1] = S. cerevisiae deletion strains, locus YAL013W, strain DEP1, hits give low values
[2] = S. cerevisiae deletion strains, locus YGR078C, strain PAC10, hits give low values
[3] = S. cerevisiae deletion strains, locus YMR263W, strain SAP30, hits give low values
[4] = S. cerevisiae deletion strains, locus YMR307W, strain GAS1, hits give low values
[5] = S. cerevisiae deletion strains, locus YNL153C, strain GIM3, hits give low values
[6] = S. cerevisiae deletion strains, locus YBR229C, strain ROT2, hits give low values
[7] = S. cerevisiae deletion strains, locus YDL101C, strain DUN1, hits give low values
[8] = S. cerevisiae deletion strains, locus YDR150W, strain NUM1, hits give low values
[9] = S. cerevisiae deletion strains, locus YEL061C, strain CIN8, hits give low values
[10] = S. cerevisiae deletion strains, locus YHR030C, strain SLT2, hits give low values
[11] = S. cerevisiae deletion strains, locus YJR043C, strain POL32, hits give low values
[12] = S. cerevisiae deletion strains, locus YJR075W, strain HOC1, hits give low values
[13] = S. cerevisiae deletion strains, locus YLR039C, strain RIC1, hits give low values
[14] = S. cerevisiae deletion strains, locus YLR262C, strain YPT6, hits give low values
[15] = S. cerevisiae deletion strains, locus YNL322C, strain KRE1, hits give low values
[16] = S. cerevisiae deletion strains, locus YPL055C, strain LGE1, hits give low values
[17] = S. cerevisiae deletion strains, locus YHR079C, strain IRE1, hits give low values
[18] = S. cerevisiae deletion strains, locus YJL095W, strain BCK1, hits give low values
[19] = S. cerevisiae deletion strains, locus YJR066W, strain TOR1, hits give low values
[20] = S. cerevisiae deletion strains, locus YLR113W, strain HOG1, hits give low values
[21] = S. cerevisiae deletion strains, locus YNL183C, strain NPR1, hits give low values
[22] = S. cerevisiae deletion strains, locus YOR231W, strain MKK1, hits give low values
[23] = S. cerevisiae deletion strains, locus YPL256C, strain CLN2, hits give low values

Measured: normalized growth

Nc1nc(Cl)nc2c1ncn2[C@@H]1O[C@H](CO)[C@H](O)C1O (some centres not stated)
inactive: [1] 1.01 | S. cerevisiae deletion strains, locus YAL040C, strain CLN3, hits give low values 1.02 | S. cerevisiae deletion strains, locus YER002W, strain NOP16, hits give low values 0.991 | [2] 1.01 | [3] 1.01 | [4] 1 | [5] 1.04 | S. cerevisiae deletion strains, locus YNL175C, strain NOP13, hits give low values 0.996 | S. cerevisiae deletion strains, locus YNL197C, strain WHI3, hits give low values 0.979 | S. cerevisiae deletion strains, locus YNL224C, strain SQS1, hits give low values 1 | S. cerevisiae deletion strains, locus YOR083W, strain WHI5 (second series), hits give low values 1.02

FC(F)(F)Oc1ccc(-c2noc(CSc3ccc(Br)cc3)n2)cc1
inactive: [1] 1.02 | [6] 1.01 | [7] 0.967 | S. cerevisiae deletion strains, locus YDL134C, strain PPH21, hits give low values 0.999 | [8] 1 | [9] 0.974 | [2] 1 | S. cerevisiae deletion strains, locus YHR087W, strain rtc3, hits give low values 1.01 | [11] 0.992 | [12] 0.978 | S. cerevisiae deletion strains, locus YKL190W, strain CNB1, hits give low values 0.989 | [13] 1.05 | S. cerevisiae deletion strains, locus YLR058C, strain SHM2 (second series), hits give low values 0.997 | S. cerevisiae deletion strains, locus YLR085C, strain ARP6, hits give low values 0.905 | [14] 1 | S. cerevisiae deletion strains, locus YML094W, strain GIM5, hits give low values 0.99 | S. cerevisiae deletion strains, locus YMR219W, strain ESC1, hits give low values 1 | [3] 0.997 | [4] 0.75 | [5] 1 | S. cerevisiae deletion strains, locus YNL298W, strain CLA4 (second series), hits give low values 0.969 | [15] 0.996 | S. cerevisiae deletion strains, locus YNR030W, strain Alg12, hits give low values 0.958 | [16] 1.04 | S. cerevisiae deletion strains, locus YPL241C, strain CIN2, hits give low values 0.966 | S. cerevisiae deletion strains, locus YPR135W, strain CTF4, hits give low values 1.1 | S. cerevisiae strains, strain wild type, hits give low values 0.985
active: [10] 0.69

CC(=O)OCC1=C(C(=O)O)N2C(=O)[C@@H](N)C2SC1 (some centres not stated)
inactive: [10] 1.06 | [17] 1.07 | [18] 1.07 | [19] 0.976 | [20] 1.05 | [21] 0.983 | [22] 1.07 | [23] 1.07

C[C@H]1CC2C3CCC4=CC(=O)C=C[C@]4(C)[C@@]3(F)[C@@H](O)C[C@]2(C)[C@@]1(O)C(=O)COP(=O)(O)O (some centres not stated)
inactive: [10] 1.07 | [17] 1.08 | [18] 1.03 | [19] 0.971 | [20] 1.03 | [21] 0.983 | [22] 1.08 | [23] 1.09

O=C(O)C1C(O)CCC2CN3CCc4c([nH]c5ccccc45)C3CC21 (configuration not stated)
inactive: [1] 1.03 | S. cerevisiae deletion strains, locus YBR021W, strain FUR4, hits give low values 0.972 | [6] 1 | S. cerevisiae deletion strains, locus YCL029C, strain bik1, hits give low values 1.03 | S. cerevisiae deletion strains, locus YDL035C, strain GPR1, hits give low values 1 | S. cerevisiae deletion strains, locus YDL074C, strain BRE1, hits give low values 1.02 | [7] 1.02 | S. cerevisiae deletion strains, locus YDL185W, strain tfp1, hits give low values 1.01 | S. cerevisiae deletion strains, locus YDL192W, strain arf1, hits give low values 1 | S. cerevisiae deletion strains, locus YDR101C, strain arx1, hits give low values 1.01 | [8] 1.01 | S. cerevisiae deletion strains, locus YDR162C, strain NBP2, hits give low values 1.03 | S. cerevisiae deletion strains, locus YDR318W, strain mcm21, hits give low values 1 | S. cerevisiae deletion strains, locus YDR388W, hits give low values 1.01 | S. cerevisiae deletion strains, locus YDR502C, strain sam2, hits give low values 1.02 | [9] 1.01 | S. cerevisiae deletion strains, locus YER110C, hits give low values 1.02 | S. cerevisiae deletion strains, locus YER155C, strain BEM2, hits give low values 1.02 | S. cerevisiae deletion strains, locus YER167W, strain BCK2, hits give low values 1.02 | S. cerevisiae deletion strains, locus YGL078C, strain dbp3, hits give low values 1.01 | S. cerevisiae deletion strains, locus YGL086W, strain mad1, hits give low values 1.02 | S. cerevisiae deletion strains, locus YGL248W, strain PDE1, hits give low values 1.01 | S. cerevisiae deletion strains, locus YGR135W, strain pre9, hits give low values 0.996 | S. cerevisiae deletion strains, locus YGR252W, strain gcn5, hits give low values 0.951 | [10] 1.01 | S. cerevisiae deletion strains, locus YHR079C, strain IRE1 (second series), hits give low values 1.01 | S. cerevisiae deletion strains, locus YHR094C, strain hxt1, hits give low values 1.02 | S. cerevisiae deletion strains, locus YHR129C, strain ARP1, hits give low values 1.01 | S. cerevisiae deletion strains, locus YHR200W, strain rpn10, hits give low values 1.02 | S. cerevisiae deletion strains, locus YIL066C, strain RNR3, hits give low values 1.01 | S. cerevisiae deletion strains, locus YIL073C, strain SPO22, hits give low values 0.988 | S. cerevisiae deletion strains, locus YIL125W, strain kgd1, hits give low values 1.01 | S. cerevisiae deletion strains, locus YIR030C, strain dcg1, hits give low values 1.01 | [18] 1.03 | S. cerevisiae deletion strains, locus YJL134W, strain LCB3, hits give low values 1.02 | S. cerevisiae deletion strains, locus YJL168C, strain set2, hits give low values 1.01 | S. cerevisiae deletion strains, locus YJL187C, strain SWE1 (second series), hits give low values 1.01 | [11] 1.02 | [12] 1.04 | S. cerevisiae deletion strains, locus YKL009W, strain mrt4, hits give low values 1.03 | S. cerevisiae deletion strains, locus YKL068W, hits give low values 1.01 | S. cerevisiae deletion strains, locus YKL085W, strain MDH1 (second series), hits give low values 0.998 | S. cerevisiae deletion strains, locus YKL085W, strain MDH1, hits give low values 0.998 | S. cerevisiae deletion strains, locus YKR001C, strain vps1, hits give low values 1.01 | [13] 1.06 | S. cerevisiae deletion strains, locus YLR058C, strain SHM2, hits give low values 1.01 | S. cerevisiae deletion strains, locus YLR102C, strain apc9, hits give low values 1.02 | [14] 1.06 | S. cerevisiae deletion strains, locus YLR268W, strain sec22, hits give low values 1.03 | S. cerevisiae deletion strains, locus YLR330W, strain CHS5, hits give low values 1.01 | S. cerevisiae deletion strains, locus YLR342W, strain FKS1 (second series), hits give low values 1.05 | S. cerevisiae deletion strains, locus YLR371W, strain rom2, hits give low values 1.02 | S. cerevisiae deletion strains, locus YLR418C, strain cdc73, hits give low values 0.986 | S. cerevisiae deletion strains, locus YML016C, strain PPZ1, hits give low values 1.01 | S. cerevisiae deletion strains, locus YML032C, strain rad52, hits give low values 1.01 | S. cerevisiae deletion strains, locus YML124C, strain tub3, hits give low values 1.01 | S. cerevisiae deletion strains, locus YMR078C, strain ctf18, hits give low values 1.01 | S. cerevisiae deletion strains, locus YMR223W, strain ubp8, hits give low values 0.988 | [3] 1.03 | [4] 1.02 | S. cerevisiae deletion strains, locus YNL067W, strain RPL9B, hits give low values 1.03 | S. cerevisiae deletion strains, locus YNL233W, strain BNI4, hits give low values 1.02 | S. cerevisiae deletion strains, locus YNL250W, strain rad50, hits give low values 1.02 | S. cerevisiae deletion strains, locus YNL271C, strain bni1, hits give low values 1.01 | S. cerevisiae deletion strains, locus YNL298W, strain CLA4, hits give low values 1.02 | S. cerevisiae deletion strains, locus YNL307C, strain MCK1, hits give low values 1.02 | [15] 1.01 | S. cerevisiae deletion strains, locus YNR052C, strain pop2, hits give low values 1 | S. cerevisiae deletion strains, locus YOL012C, strain htz1 1.58 | S. cerevisiae deletion strains, locus YOL147C, strain pex11, hits give low values 1.02 | S. cerevisiae deletion strains, locus YOR061W, strain CKA2, hits give low values 1.01 | S. cerevisiae deletion strains, locus YOR069W, strain VPS5, hits give low values 1.01 | S. cerevisiae deletion strains, locus YOR136W, strain idh2, hits give low values 1.02 | S. cerevisiae deletion strains, locus YOR144C, strain elg1, hits give low values 1.01 | S. cerevisiae deletion strains, locus YOR184W, strain ser1, hits give low values 1.03 | S. cerevisiae deletion strains, locus YOR316C, strain cot1, hits give low values 1.02 | [16] 1.03 | S. cerevisiae deletion strains, locus YPR119W, strain clb2, hits give low values 1.01 | S. cerevisiae deletion strains, locus YPR141C, strain kar3, hits give low values 1.01 | S. cerevisiae deletion strains, locus YPR163C, strain tif3, hits give low values 1.01 | S. cerevisiae deletion strains, locus YPR167C, strain met16, hits give low values 0.999 | S. cerevisiae deletion strains, strain wtn01, hits give low values 1.02
